# The list is not random: actives were taken first. Their share in the collection is about 7.2%.
# A1 inh: inhibitors of the anti-apoptotic protein A1, read as caspase activation; hit rate 0.066% among 330,000; caspase activation, % (concentration not given with the values); MEF A1-2A-BIM cells, Caspase-Glo 3/7 luminescence, 3 h; percent of clofoctol response, vehicle zero;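 active = over half of replicate activation scores above 10%, or exactly half above 10 with the replicate mean above 10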
# AHR act: activates the human aryl hydrocarbon receptor. P35869. AHR-responsive luciferase reporter cells, luminescence. activation, % at 5 µM. hit rate 2.5% among 320,000. AID 2796; in the data active = activation above about 47%;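 note: 0% = vehicle wells and 100% = reference agonist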
# SUMO Mot1 rescue: inhibitors of SUMOylation pathway: yeast Mot1-301 growth rescue; hit rate 1% among 320,000; S. cerevisiae Mot1-301 growth rescue, ATP luminescence, 38.5C; percent above DMSO median, 100 means doubled; growth rescue, % at 18.8 µM;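 active = every valid replicate shows activation above 250% relative to neutral control wells; inactive = the rest, any valid replicate at or below 250%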;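 note: OY570 slx delta 5 strain wells were the positive control but not used for scaling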
# ALR H2O2 inh: inhibitors of human sulfhydryl oxidase ALR | hit rate 3.8% among 290,000 | AID 485317 | inhibition, % (concentration not given with the values) | purified ALR, DTT oxidation, H2O2 HRP-luminol luminescence | P55789;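 active = mean replicate inhibition above about 79%, with every replicate also reaching it, limit read from the data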
# Efflux pump inh: blocks antifungal efflux pumps in multiplex yeast assay. inhibition, % at 10 µM. hit rate 0.44% among 330,000. AID 485275. S. cerevisiae Candida pump triplex, Nile Red efflux;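 active = plate passing quality check with inhibition over a set limit, or well fluorescence over plate mean plus 4 SD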;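 note: Nile Red retained in pooled yeast measured as flow cytometry median fluorescence; 0% = buffer negative control and 100% = Enniatin B positive control; higher means more Nile Red kept so more efflux inhibition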
# VLA-4 inh: inhibition in a human VLA-4 binding assay; hit rate 0.2% among 330,000; VLA-4 expressing cells, ligand binding flow cytometry; P13612; inhibition, % (about 7 µM as worked out from the volumes in the protocol); AID 2557; in the data active = inhibition above about 50%
# Target sequence (P13612 whole entry, looked up): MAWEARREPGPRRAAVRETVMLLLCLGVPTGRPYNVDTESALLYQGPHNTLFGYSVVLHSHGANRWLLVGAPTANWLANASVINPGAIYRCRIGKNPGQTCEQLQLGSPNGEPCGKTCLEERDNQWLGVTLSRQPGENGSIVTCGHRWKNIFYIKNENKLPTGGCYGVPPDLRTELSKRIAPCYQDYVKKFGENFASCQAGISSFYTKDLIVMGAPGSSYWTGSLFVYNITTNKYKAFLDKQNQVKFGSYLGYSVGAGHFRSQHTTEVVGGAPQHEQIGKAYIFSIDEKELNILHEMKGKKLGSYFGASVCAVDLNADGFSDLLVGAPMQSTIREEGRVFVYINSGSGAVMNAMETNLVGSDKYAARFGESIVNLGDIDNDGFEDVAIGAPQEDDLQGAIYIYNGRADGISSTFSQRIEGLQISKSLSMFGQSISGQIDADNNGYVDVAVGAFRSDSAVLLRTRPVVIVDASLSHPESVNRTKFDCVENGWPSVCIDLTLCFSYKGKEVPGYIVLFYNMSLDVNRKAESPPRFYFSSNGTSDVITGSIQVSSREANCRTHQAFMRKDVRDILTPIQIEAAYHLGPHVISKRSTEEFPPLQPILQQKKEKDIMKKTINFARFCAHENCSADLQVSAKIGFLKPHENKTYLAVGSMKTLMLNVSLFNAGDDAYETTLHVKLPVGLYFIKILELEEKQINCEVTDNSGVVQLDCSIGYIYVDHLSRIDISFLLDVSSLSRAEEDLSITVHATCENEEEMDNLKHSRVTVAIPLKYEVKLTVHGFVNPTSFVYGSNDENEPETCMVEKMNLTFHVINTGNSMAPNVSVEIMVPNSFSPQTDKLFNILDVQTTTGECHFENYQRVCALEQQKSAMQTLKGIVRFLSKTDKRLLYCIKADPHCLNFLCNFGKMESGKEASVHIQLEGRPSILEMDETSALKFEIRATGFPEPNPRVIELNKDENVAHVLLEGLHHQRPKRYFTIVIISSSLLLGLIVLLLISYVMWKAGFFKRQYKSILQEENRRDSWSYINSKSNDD
# The depositor's hits bear a star; ? = inconclusive; . = no result shown.
SMILES,A1 inh,AHR act,SUMO Mot1 rescue,ALR H2O2 inh,Efflux pump inh,VLA-4 inh
O=C(NC(=S)Nc1nc2c(s1)CCCC2)c1ccc(C(=O)c2ccccc2)cc1,-1,10,-2,-2,0,0
Cc1ccc(-c2cc(-c3ccccc3[N+](=O)[O-])[nH]n2)c(O)c1,0,60*,-11,90*,0,1
O=C(NC(=S)Nc1ccccc1N1CCCC1)c1ccccc1[N+](=O)[O-],0,6,-17,98*,0,-117
COc1ccc(Cl)cc1NC(=O)C(C)N1CCN(c2ccccn2)CC1 (stereo not given),0,0,-33,0,0,3
CCN(C[C@H]1N[C@@](Cc2ccccc2)(C(=O)OC)[C@H]2C(=O)N(Cc3ccccc3)C(=O)[C@@H]12)S(=O)(=O)c1ccc(C)cc1,.,-1,.,.,0,15
O=C(Nc1ccc(F)cc1F)c1cncc(Br)c1,-1,38,14,-4,0,-16
C(=N\Nc1nncc2ccccc12)/c1ccccc1,-6,23,-6,-2,0,19
CC1CCCC(C)N1C(=O)Cn1nnc(-c2ccc([N+](=O)[O-])cc2)n1 (stereo not given),0,-1,-16,-54,0,4
Cc1oc(-c2ccc(Cl)cc2)nc1CS(=O)CC(=O)NC(C)c1ccccc1 (stereo not given),1,4,11,98*,0,9
O=C(O)Cn1cc(/C=c2/sc3nc4ccccc4n3c2=O)c2ccccc21,0,7,2,99*,0,10
O=C(NNc1c2ccccc2nc2ccccc12)C12CC3CC(CC(C3)C1)C2,0,14,3,.,0,6
CC(=O)Nc1ccccc1-c1nc2ccccc2nc1OCC(=O)c1ccc(Cl)cc1,0,3,-6,-5,-1,-14
Cc1c(C(=O)NCc2ccccn2)oc2ccccc12,0,59*,29,-19,0,18
CCN(CCCNC(=O)CCNC(=O)Cn1cnc2ccccc2c1=O)c1ccccc1,-1,-1,-4,99*,0,-7
O=C(N/N=C/c1c[nH]c2ccc(Br)cc12)c1ccc2c(c1)OCO2,0,18,1,6,0,0
O=S(=O)(NCc1ccccc1)c1ccc(-n2cccn2)cc1,-1,2,3,-13,0,-13
N#C/C(=C/c1ccccc1[N+](=O)[O-])c1nc(C2CC2)cs1,0,71*,21,3,1,14
CCOC(=O)Nc1ccc2c(c1)N(C(=O)CN1CCN(C)CC1)c1ccccc1S2,-1,1,-9,30,0,5
CCOC(=O)c1c(-c2ccc(C)cc2)csc1NC(=O)C1CC=CCC1C(=O)O (stereo not given),0,1,-16,13,0,10
Cc1ccc(N/C(CSC(N)=O)=N\S(=O)(=O)c2ccc(C)cc2)cc1,0,3,-10,.,0,3
OCc1csc(=Nc2ccccc2)n1-c1ccccc1,0,6,-8,99*,0,-7
CCCCOC(=O)Cn1c(-c2ccccc2)nc2ccccc2c1=O,0,3,553*,-5,0,7
O=C(O)CN1C(=O)/C(=C\c2cn(CC(=O)N3CCOCC3)c3ccccc23)SC1=S,0,-1,68,-5,0,8
COc1ccc2c(c1OC)C(=O)N1c3ccccc3N=C(c3ccc([N+](=O)[O-])cc3)CC21 (stereo not given),0,2,-13,97*,0,11
CCOC(=O)c1oc2ccc(Br)cc2c1NC(=O)CN1CCN(C)CC1,-2,6,20,4,0,28
SMILES,A1 inh,AHR act,SUMO Mot1 rescue,ALR H2O2 inh,Efflux pump inh,VLA-4 inh
COc1ccccc1-n1cnc2cc(NS(=O)(=O)c3ccc(Br)cc3)ccc21,0,6,-2,-10,0,-6
CCc1ccc(NC(=S)N2CCC(NC(=O)c3ccccc3OC)CC2)cc1,1,-7,26,.,0,-7
Cc1ccc2nc3c(cc(S(=O)(=O)c4ccccc4)c(=N)n3Cc3ccco3)c(=O)n2c1,0,-3,-5,-23,0,-2
CCc1c(C(C)S(=O)(=O)c2ccccc2)[nH]c(=O)n1CC (stereo not given),0,-4,-10,17,0,26
COc1ccc(-c2n[nH]c(=S)o2)c(OC)c1,0,5,-15,90*,0,6
CCN(CC)CCCn1c2c(c(SCC(=O)Nc3ccc(F)c(F)c3)nc1=O)CCC2,-1,1,1,98*,0,4
Cn1c(CCNC(=O)OC(C)(C)C)n[nH]c1=S,?,1,0,95*,0,16
COC(=O)c1ccc(CSCC(=O)Nc2ccccc2)cc1,0,-2,26,92*,0,-8
CCOC(=O)C1=C(COC(=O)CC(C)c2ccccc2)NC(=O)NC1C (stereo not given),1,-1,-21,1,0,4
Cc1sc2nc(CSC(C)C(=O)N(C)CC(=O)Nc3ccccc3C(F)(F)F)[nH]c(=O)c2c1C (stereo not given),0,3,-5,60,0,-2
CC(=O)Oc1ccc2c(=O)c(Oc3ccccc3)c(C)oc2c1OC(C)=O,0,0,16,100*,0,20
CNC(=O)c1sc(N2N=C3/C(=C/c4ccccc4)CCCC3C2c2ccccc2)nc1C (stereo not given),-1,25,9,99*,0,-4
O=C(O)CN1C(=O)/C(=C\c2cccc(OCc3ccc(Cl)cc3)c2)SC1=S,-1,1,-10,97*,0,0
COc1ccc(NS(=O)(=O)c2ccc3nc(COc4ccc(C#N)cc4)[nH]c3c2)cc1,0,20,-13,98*,0,2
Cc1[nH]nc(N)c1-c1ccc(Cl)cc1,1,2,287*,7,0,15
CCN(C(=O)COC(=O)CCc1ccccc1OC)c1c(N)n(Cc2ccccc2)c(=O)[nH]c1=O,0,-1,1,1,0,5
COc1cc(-c2cc(=O)c3c(O)c(OC)c(OC)c(O)c3o2)ccc1O,0,4,-7,99*,0,-13
C=CCOc1cccc(CNc2cccc(C(=O)O)c2)c1,-1,9,-7,10,0,3
N#Cc1ccc(-c2ccccc2)nc1SCC(=O)c1cc2ccccc2oc1=O,0,55*,-23,-4,0,12
CN(C)c1ccc(NC(=O)c2sc(SCC(=O)Nc3nccs3)nc2N)cc1,-1,78*,-1,12,0,1
Cc1ccc(C2=NN3C(C2)c2ccccc2OC32C(=O)Nc3ccccc32)cc1 (stereo not given),0,47*,7,1,0,-5
COc1ccc(C(CNC(=O)c2cc(S(=O)(=O)N3CCN(c4ccccc4)CC3)ccc2Cl)N(C)C)cc1 (stereo not given),1,1,2,21,0,15
O=C1C(Cl)=C(NCCCO)C(=O)c2ccccc21,0,16,34,-22,0,0

# Screening results: PubChem BioAssay, several laboratories
